Activity calls are given as the source filed them. Rule for the calls: active = hit-call score of the fitted dose curve at least 0.9, where 1 is the maximum; inactive = score below 0.9.
Columns and labels:
[1] = ATG_GLI_CIS: Attagene CIS-FACTORIAL HepG2 Assay for human Zinc Finger Protein GLI1 (AID 2282945); conditions: HepG2, Attagene cis-factorial reporter mRNA, GLI element; actives raise or lower the signal
Procedure, shortened: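 Transiently transfected HepG2 cells report endogenous transcription factor activity via cis-element-driven reporter units. After 24 h compound exposure, reporter mRNA was measured by RT-PCR with capillary electrophoresis; bidirectional fitting against DMSO baseline.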

[2] = ATG_GRE_CIS: Attagene CIS-FACTORIAL HepG2 Assay for human Glucocorticoid Response Elements (GRE) (AID 2282947); conditions: HepG2 GRE cis-reporter, Attagene multiplex mRNA; actives raise or lower the signal
Procedure, shortened: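 Fluorescence intensity of reporter-specific cDNA fragments, separated by capillary electrophoresis, provides the signal. Constructs carry cis-regulating promoters in transiently transfected HepG2 liver cells; 24 h incubation; fitting is bidirectional against DMSO.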

[3] = ATG_M_32_CIS: Attagene CIS-FACTORIAL HepG2 Assay for M32 Transcription Factor (Internal Marker) (AID 2282949); conditions: HepG2 Attagene cis-factorial M32 reporter, mRNA; actives raise or lower the signal;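 note: background control marker of the multiplexed CIS panel rather than a real target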
Procedure, shortened: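 HepG2 transfectants (cis-regulated reporter transcription units) dosed 24 h. Reporter mRNA by RT-PCR plus CE, analysed as gain or loss relative to DMSO.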

[4] = ATG_M_06_CIS: Attagene CIS-FACTORIAL HepG2 Assay for M06 Transcription Factor (Internal Marker) (AID 2282950); conditions: HepG2 Attagene CIS-FACTORIAL M06 internal marker reporter; actives raise or lower the signal
Procedure, shortened: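 Fluorescence-labelled RT-PCR products from cis-promoter reporter units, cut with HpaI and resolved by capillary electrophoresis, give the signal. Cells are human HepG2, dosed for 24 h. Serves as background control, fitted relative to DMSO.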

[5] = biological target: Hypoxia-inducible factor 1-alpha (Homo sapiens) (UniProt Q16665); test: ATG_HIF1a_CIS: Attagene CIS-FACTORIAL HepG2 Assay for human Hypoxia Inducible Factor 1 (HIF1A) (AID 2282951); conditions: HepG2 Attagene cis-factorial HIF1a reporter transcription; actives raise or lower the signal
Chain of Hypoxia-inducible factor 1-alpha (Homo sapiens) (Q16665 whole entry, looked up): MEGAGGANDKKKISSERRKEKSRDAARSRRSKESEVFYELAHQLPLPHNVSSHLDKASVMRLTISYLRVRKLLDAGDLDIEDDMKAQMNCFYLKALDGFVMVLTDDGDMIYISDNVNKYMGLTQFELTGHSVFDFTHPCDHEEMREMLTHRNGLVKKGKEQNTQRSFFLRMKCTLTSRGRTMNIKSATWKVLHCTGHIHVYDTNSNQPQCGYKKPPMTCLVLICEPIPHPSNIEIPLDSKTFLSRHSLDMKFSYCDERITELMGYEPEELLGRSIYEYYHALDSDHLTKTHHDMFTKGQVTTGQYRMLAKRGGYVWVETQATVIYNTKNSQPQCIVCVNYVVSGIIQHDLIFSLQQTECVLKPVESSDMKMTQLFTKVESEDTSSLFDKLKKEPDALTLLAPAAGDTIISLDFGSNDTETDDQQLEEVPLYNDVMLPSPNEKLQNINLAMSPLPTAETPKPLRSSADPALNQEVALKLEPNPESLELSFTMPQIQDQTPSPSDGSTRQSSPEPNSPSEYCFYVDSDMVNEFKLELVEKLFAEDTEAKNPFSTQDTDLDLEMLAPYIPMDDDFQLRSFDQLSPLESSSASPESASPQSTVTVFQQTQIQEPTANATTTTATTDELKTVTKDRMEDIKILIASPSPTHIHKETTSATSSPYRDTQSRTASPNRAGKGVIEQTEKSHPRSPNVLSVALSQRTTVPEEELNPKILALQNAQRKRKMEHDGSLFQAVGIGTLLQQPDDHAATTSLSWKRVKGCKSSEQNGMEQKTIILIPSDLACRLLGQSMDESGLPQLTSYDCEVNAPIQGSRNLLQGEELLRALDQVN
Procedure, shortened: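 HepG2 cells transiently transfected with multiple cis-regulated reporter transcription units measure endogenous transcription factor activity. After 24 h exposure, reporter mRNA is quantified by RT-PCR with 6-FAM labelling, HpaI digestion and capillary electrophoresis. Bidirectional fitting against DMSO.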

[6] = biological target: Hepatocyte nuclear factor 6 (Homo sapiens) (UniProt Q9UBC0); test: ATG_HNF6_CIS: Attagene CIS-FACTORIAL HepG2 Assay for human Hepatocyte Nuclear Factor 6 (HNF6) (AID 2282952); conditions: HepG2 Attagene cis-factorial HNF6 reporter transcription; actives raise or lower the signal
Chain of Hepatocyte nuclear factor 6 (Homo sapiens) (Q9UBC0 whole entry, looked up, the tested form may be a part): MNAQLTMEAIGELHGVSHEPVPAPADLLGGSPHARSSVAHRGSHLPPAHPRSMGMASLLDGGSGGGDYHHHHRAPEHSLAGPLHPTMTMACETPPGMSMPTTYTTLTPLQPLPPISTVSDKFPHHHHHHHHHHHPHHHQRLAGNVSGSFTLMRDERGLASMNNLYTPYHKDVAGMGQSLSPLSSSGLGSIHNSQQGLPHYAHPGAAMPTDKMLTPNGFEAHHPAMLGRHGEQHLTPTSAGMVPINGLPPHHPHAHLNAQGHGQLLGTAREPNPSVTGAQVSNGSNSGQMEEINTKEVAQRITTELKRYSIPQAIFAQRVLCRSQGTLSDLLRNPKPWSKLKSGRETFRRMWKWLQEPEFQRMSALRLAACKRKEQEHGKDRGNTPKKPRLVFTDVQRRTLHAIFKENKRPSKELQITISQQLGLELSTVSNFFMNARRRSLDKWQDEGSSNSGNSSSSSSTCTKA
Procedure, shortened: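 First, HepG2 cells were transfected with the multiplexed cis reporter library and dosed with chemical for 24 h. Next, RNA was reverse-transcribed, PCR-amplified and fluorescently labelled. Finally, HpaI-digested fragments were read by capillary electrophoresis.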

[7] = biological target: Heat shock factor protein 1 (Homo sapiens) (UniProt Q00613); test: ATG_HSE_CIS: Attagene CIS-FACTORIAL HepG2 Assay for human Heat Shock Transcription Factor 1 (HSE) (AID 2282953); conditions: HepG2 HSE cis-reporter, Attagene RNA transcription; actives raise or lower the signal
Chain of Heat shock factor protein 1 (Homo sapiens) (Q00613 whole entry, looked up): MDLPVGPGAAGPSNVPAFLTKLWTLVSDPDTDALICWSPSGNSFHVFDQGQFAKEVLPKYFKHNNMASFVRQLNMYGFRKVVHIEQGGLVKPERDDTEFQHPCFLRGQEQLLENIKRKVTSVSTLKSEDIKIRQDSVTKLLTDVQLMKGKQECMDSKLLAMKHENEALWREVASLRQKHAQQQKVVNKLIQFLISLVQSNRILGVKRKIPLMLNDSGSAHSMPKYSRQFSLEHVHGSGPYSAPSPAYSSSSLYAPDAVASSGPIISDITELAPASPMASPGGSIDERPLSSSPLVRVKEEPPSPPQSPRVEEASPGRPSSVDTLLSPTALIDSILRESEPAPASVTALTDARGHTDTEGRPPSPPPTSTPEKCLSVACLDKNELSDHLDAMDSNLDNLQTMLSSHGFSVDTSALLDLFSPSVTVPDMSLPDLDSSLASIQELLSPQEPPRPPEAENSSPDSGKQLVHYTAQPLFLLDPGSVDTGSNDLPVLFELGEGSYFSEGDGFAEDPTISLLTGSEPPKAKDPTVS
Procedure, shortened: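 After a 24 h incubation with test chemical, transfected HepG2 cells were harvested for RNA; reporter transcripts were measured by RT-PCR and capillary electrophoresis. Values reflect gain or loss of signal relative to DMSO.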

[8] = ATG_MRE_CIS: Attagene CIS-FACTORIAL HepG2 Assay for human Metal Responsive Element (MRE) (AID 2282954); conditions: HepG2 MRE cis-reporter transcription, Attagene multiplex; actives raise or lower the signal
Procedure, shortened: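 Measured here is mRNA induction from an MRE cis-element reporter in HepG2 after 24 h, quantified by fluorescence of labelled RT-PCR products on capillary electrophoresis; gain- and loss-of-signal fits use DMSO as baseline.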

[9] = ATG_PBREM_CIS: Attagene CIS-FACTORIAL HepG2 Assay for human Phenobarbital-responsive Enhancer Module (PBREM) (AID 2282955); conditions: HepG2 PBREM cis-reporter, Attagene multiplexed transcription; actives raise or lower the signal
Procedure, shortened: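 HepG2 cells transiently transfected with multiple cis-regulated reporter units measure endogenous transcription factor activity; 24 h compound exposure. Reporter mRNA quantified by RT-PCR, fluorescent labelling, HpaI digestion and capillary electrophoresis; bidirectional fit versus DMSO.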

[10] = biological target: Paired box protein Pax-6 (Homo sapiens) (UniProt P26367); test: ATG_Pax6_CIS: Attagene CIS-FACTORIAL HepG2 Assay for human Paired Box 6 (PAX6) (AID 2282956); conditions: HepG2 CIS-FACTORIAL PAX6 reporter transcription, RNA readout; actives raise or lower the signal
Chain of Paired box protein Pax-6 (Homo sapiens) (P26367 whole entry, looked up): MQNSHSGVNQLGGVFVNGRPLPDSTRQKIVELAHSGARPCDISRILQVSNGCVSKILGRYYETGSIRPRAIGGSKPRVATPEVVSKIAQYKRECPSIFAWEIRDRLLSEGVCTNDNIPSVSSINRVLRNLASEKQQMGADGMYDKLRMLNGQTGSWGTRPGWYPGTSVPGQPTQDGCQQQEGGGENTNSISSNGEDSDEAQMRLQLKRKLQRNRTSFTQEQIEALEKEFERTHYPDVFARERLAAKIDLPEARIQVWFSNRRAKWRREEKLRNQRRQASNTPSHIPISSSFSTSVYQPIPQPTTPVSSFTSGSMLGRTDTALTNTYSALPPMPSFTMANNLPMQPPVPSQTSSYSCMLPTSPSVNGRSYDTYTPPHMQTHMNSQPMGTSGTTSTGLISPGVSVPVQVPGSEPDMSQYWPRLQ
Procedure, shortened: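 Read-out is reporter transcript level, measured by RT-PCR with fluorescent primer extension and capillary electrophoresis after 24 h dosing of transfected HepG2 cells. Activity in either direction fitted relative to DMSO control.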

[11] = ATG_Sox_CIS: Attagene CIS-FACTORIAL HepG2 Assay for human SRY-box transcription factor (SOX) (AID 2282960); conditions: HepG2 Attagene cis-factorial SOX reporter, mRNA; actives raise or lower the signal
Procedure, shortened: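 HepG2 cells transiently transfected with multiple cis-regulated reporter units, then dosed for 24 h. Reporter mRNA quantified by RT-PCR, fluorescent labelling, HpaI digestion and capillary electrophoresis; bidirectional fit versus DMSO.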

[12] = biological target: Transcription factor Sp1 (Homo sapiens) (UniProt P08047); test: ATG_Sp1_CIS: Attagene CIS-FACTORIAL HepG2 Assay for human Specificity Protein 1 (Sp1) (AID 2282961); conditions: HepG2 Sp1 cis-reporter transcription, actives raise or lower the signal
Chain of Transcription factor Sp1 (Homo sapiens) (P08047 whole entry, looked up): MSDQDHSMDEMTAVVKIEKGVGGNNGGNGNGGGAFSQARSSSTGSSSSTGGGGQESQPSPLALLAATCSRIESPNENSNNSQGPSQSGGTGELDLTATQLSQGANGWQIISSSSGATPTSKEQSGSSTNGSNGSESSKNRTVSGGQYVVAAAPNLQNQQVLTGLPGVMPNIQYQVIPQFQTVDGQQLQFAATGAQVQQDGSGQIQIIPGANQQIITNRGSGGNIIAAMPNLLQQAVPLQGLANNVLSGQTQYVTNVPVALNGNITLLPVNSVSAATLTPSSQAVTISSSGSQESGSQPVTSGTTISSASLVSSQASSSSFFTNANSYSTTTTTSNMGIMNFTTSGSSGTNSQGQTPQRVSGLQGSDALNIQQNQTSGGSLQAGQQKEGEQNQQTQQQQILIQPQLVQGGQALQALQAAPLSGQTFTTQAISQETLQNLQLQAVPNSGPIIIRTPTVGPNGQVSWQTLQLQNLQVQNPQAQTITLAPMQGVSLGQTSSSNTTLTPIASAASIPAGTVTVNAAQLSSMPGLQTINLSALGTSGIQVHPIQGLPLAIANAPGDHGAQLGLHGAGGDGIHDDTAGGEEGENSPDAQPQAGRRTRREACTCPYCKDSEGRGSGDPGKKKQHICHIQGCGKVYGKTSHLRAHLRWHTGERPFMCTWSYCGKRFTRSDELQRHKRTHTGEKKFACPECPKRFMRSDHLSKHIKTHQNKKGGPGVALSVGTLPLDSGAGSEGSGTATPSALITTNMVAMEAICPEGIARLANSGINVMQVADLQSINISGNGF
Procedure, shortened: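 HepG2 cells transiently transfected with multiplexed cis-regulated reporter constructs, chemical exposure 24 h. Reporter mRNA quantified by RT-PCR with capillary electrophoresis; bidirectional fit relative to DMSO.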

[13] = ATG_SREBP_CIS: Attagene CIS-FACTORIAL HepG2 Assay for human Sterol Regulatory Element Binding (SREBP) (AID 2282962); conditions: HepG2 Attagene cis-factorial SREBP reporter, mRNA; actives raise or lower the signal
Procedure, shortened: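 Endogenous SREBP activity read as cis-element-driven reporter transcript in transiently transfected HepG2, 24 h post-dosing; quantified via RT-PCR plus capillary electrophoresis of fluorescent fragments. Gain or loss of signal fitted relative to DMSO baseline.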

[14] = biological target: Signal transducer and activator of transcription 3 (Homo sapiens) (UniProt P40763); test: ATG_STAT3_CIS: Attagene CIS-FACTORIAL HepG2 Assay for human Signal Transducer and Activator of Transcription 3 (STAT3) (AID 2282963); conditions: HepG2, Attagene cis-factorial STAT3 reporter transcription; actives raise or lower the signal
Chain of Signal transducer and activator of transcription 3 (Homo sapiens) (P40763 whole entry, looked up, the tested form may be a part): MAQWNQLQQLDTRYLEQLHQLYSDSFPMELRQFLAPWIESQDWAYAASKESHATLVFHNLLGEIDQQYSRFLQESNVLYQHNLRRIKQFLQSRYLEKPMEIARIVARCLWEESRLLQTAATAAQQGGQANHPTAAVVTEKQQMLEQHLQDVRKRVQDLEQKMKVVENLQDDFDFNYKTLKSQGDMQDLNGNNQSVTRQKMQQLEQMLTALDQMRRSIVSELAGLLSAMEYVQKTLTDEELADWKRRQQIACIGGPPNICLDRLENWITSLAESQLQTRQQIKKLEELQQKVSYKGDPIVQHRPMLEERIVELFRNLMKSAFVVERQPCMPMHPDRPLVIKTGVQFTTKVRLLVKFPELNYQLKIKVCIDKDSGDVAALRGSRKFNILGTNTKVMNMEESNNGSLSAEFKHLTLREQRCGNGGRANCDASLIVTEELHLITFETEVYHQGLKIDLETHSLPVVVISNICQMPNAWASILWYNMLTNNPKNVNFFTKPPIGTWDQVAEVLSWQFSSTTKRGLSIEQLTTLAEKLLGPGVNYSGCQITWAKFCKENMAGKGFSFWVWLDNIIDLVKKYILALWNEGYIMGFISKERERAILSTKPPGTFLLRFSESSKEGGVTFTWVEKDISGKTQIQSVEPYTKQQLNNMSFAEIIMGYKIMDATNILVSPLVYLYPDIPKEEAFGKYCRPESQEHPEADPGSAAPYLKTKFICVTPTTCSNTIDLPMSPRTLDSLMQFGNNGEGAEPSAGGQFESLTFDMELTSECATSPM
Procedure, shortened: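 Fluorescence intensity of 6-FAM-labelled reporter fragments, separated by capillary electrophoresis after RT-PCR, gave the signal. Cells were HepG2 transfected with cis-element reporter units and treated 24 h; fitting was bidirectional relative to DMSO.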

[15] = ATG_TA_CIS: Attagene CIS-FACTORIAL HepG2 Assay for human TA Basal Promoter (AID 2282964); conditions: HepG2 Attagene CIS-factorial TA basal promoter reporter; actives raise or lower the signal
Procedure, shortened: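 Multiplexed mRNA reporter assay, HepG2, 24 h. Reporter cDNA amplified, 6-FAM primer-extended, HpaI-cut, CE-sized; DMSO = negative control and baseline.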

[16] = ATG_ISRE_CIS: Attagene CIS-FACTORIAL HepG2 Assay for human Interferon Regulatory Factor 1 (IRF1) binding to an Interferon-Stimulated Response Element (ISRE) (AID 2282948); conditions: HepG2 ISRE cis-reporter (Attagene), mRNA transcription readout; actives raise or lower the signal
Procedure, shortened: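 Endogenous transcription factor activity read as reporter transcript abundance via RT-PCR and capillary electrophoresis. HepG2 cells transiently transfected, 24 h chemical exposure. Gain or loss fitted against DMSO baseline.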

[17] = ATG_PPRE_CIS: Attagene CIS-FACTORIAL HepG2 Assay for human Peroxisome Proliferator-activated Response Element (PPRE) (AID 2282958); conditions: HepG2 PPRE cis-element reporter, Attagene transcription factor profiling; actives raise or lower the signal
Procedure, shortened: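 HepG2 cells are transiently transfected with multiplexed cis-promoter reporter units to report endogenous PPAR activity. After 24 h dosing, reporter mRNA is read by RT-PCR and capillary electrophoresis. Fitting is bidirectional against DMSO.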

[18] = ATG_RORE_CIS: Attagene CIS-FACTORIAL HepG2 Assay for human RAR-related Orphan Receptor Element (RORE) (AID 2282959); conditions: HepG2 Attagene cis-factorial RORE reporter, mRNA; actives raise or lower the signal
Procedure, shortened: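 HepG2 cells carrying transiently transfected cis-regulated reporter units; RORE-driven reporter mRNA quantified 24 h post-dosing by RT-PCR, 6-FAM primer extension, HpaI digestion and capillary electrophoresis. Bidirectional fit versus DMSO.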

[19] = ATG_PXRE_CIS: Attagene CIS-FACTORIAL HepG2 Assay for human Pregnane X Receptor Element (PXRE) (AID 2282957); conditions: HepG2 Attagene CIS-FACTORIAL PXRE reporter, mRNA; actives raise or lower the signal
Procedure, shortened: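 After a 24 h chemical incubation, total RNA from transfected HepG2 cells was reverse-transcribed and reporter cDNA amplified, FAM-labeled, HpaI-digested and sized by capillary electrophoresis. DMSO served as baseline for bidirectional curve fitting.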

Measured: AC50

C[N+](C)(C)CCCNS(=O)(=O)C(F)(F)C(F)(F)C(F)(F)C(F)(F)C(F)(F)C(F)(F)C(F)(F)C(F)(F)F
inactive: [1] | [2] | [3] | [4] | [5] | [6] | [7] | [8] | [9] | [10] | [11] | [12] | [13] | [14] | [15]

CCCCCCCC(=O)OCC(COC(=O)CCCCCCC)OC(=O)CCCCCCC
inactive: [1] | [2] | [16] | [3] | [4] | [5] | [7] | [8] | [10] | [17] | [18] | [11] | [12] | [13] | [14] | [15]

O=C(O)/C=C/c1ccccc1
inactive: [1] | [2] | [16] | [3] | [4] | [5] | [8] | [10] | [19] | [17] | [18] | [11] | [12] | [13] | [14] | [15]

CCCCNS(=O)(=O)c1ccc(C)cc1
active: [19] 27.5 µM
inactive: [1] | [2] | [3] | [4] | [5] | [6] | [7] | [10] | [18] | [12] | [13] | [14]

Nc1ccc(O)c([N+](=O)[O-])c1
inactive: [1] | [2] | [3] | [4] | [5] | [6] | [8] | [9] | [10] | [19] | [17] | [18] | [11] | [12] | [13] | [14]

COC(OC)(C(=O)c1ccccc1)c1ccccc1
inactive: [1] | [2] | [3] | [4] | [5] | [6] | [7] | [17] | [11] | [12] | [13] | [15]
active: [8] 43.5 µM | [9] 3.88 µM | [10] 66 µM | [19] 2.19 µM

O=C1c2ccccc2C(=O)c2cc(S(=O)(=O)O)ccc21
inactive: [1] | [2] | [16] | [3] | [4] | [5] | [7] | [8] | [9] | [10] | [19] | [17] | [18] | [12] | [13] | [15]

CC(C)(C)C1CCC(=O)CC1
active: [7] 156 µM | [15] 152 µM
inactive: [1] | [2] | [3] | [4] | [5] | [6] | [8] | [10] | [19] | [17] | [18] | [11] | [12] | [13] | [14]

CCOC(=O)C1=NN(c2ccc(Cl)cc2Cl)C(C)(C(=O)OCC)C1 (stereo not given)
active: [7] 137 µM | [8] 66.8 µM | [19] 9.36 µM
inactive: [1] | [2] | [3] | [4] | [5] | [6] | [10] | [17] | [18] | [11] | [12] | [13] | [14] | [15]

CC12CCC(CC1)C(C)(C)O2
inactive: [1] | [2] | [3] | [4] | [5] | [6] | [8] | [10] | [19] | [18] | [11] | [12] | [13] | [14] | [15]

CCOC(=O)/C=C\C(=O)OCC
active: [17] 7.64 µM
inactive: [1] | [2] | [16] | [3] | [4] | [5] | [7] | [8] | [10] | [19] | [18] | [11] | [12] | [13] | [14] | [15]

N=C1C=CC(=C(c2ccc(N)cc2)c2ccc(N)cc2)C=C1
inactive: [1] | [3] | [4] | [9] | [17] | [18] | [11] | [12] | [14]
active: [2] 23.9 µM | [16] 33.4 µM | [7] 42.5 µM | [8] 48.2 µM | [19] 56.6 µM | [13] 26 µM

CC(=O)C(C)C
inactive: [1] | [2] | [16] | [3] | [4] | [5] | [7] | [10] | [19] | [17] | [18] | [11] | [12] | [13] | [14] | [15]
